Measured values published in PubChem BioAssay AID1159580 (chemical genetic matrix, 2015).
Values joined by “and” are separate entries in the source; they are usually repeats but may differ in a detail not shown here. Equal values may be shown once. Hit rate of the full screen: of about 5,500 compounds, about 2,000 (36%) were called active. Roughly 18% stayed inconclusive and do not appear here. Rule as the data show it: active = normalized growth mostly below about 0.91 (no sharp cut-off); inconclusive = no clear call, values can overlap the other calls; inactive = mostly above about 0.92. This is one part of the list.

Assay: chemical genetic growth profiling, strain panel (AID 1159580);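 also: tested at 20 µM; growth read once vehicle control cultures reached saturation at 30 °C; 1 = growth at the plate median or of vehicle wells; lower values mean less growth of the strain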
Conditions: S. cerevisiae deletion strains, growth OD

Measured: normalized growth

O=c1[nH]c2cc(Cl)c(Cl)cc2[nH]c1=O
inactive: locus YAL013W, strain DEP1, stronger effect = lower value 1 and 0.993 | locus YAL021C, strain ccr4, stronger effect = lower value 1.03 | locus YAL026C, strain drs2, stronger effect = lower value 0.993 | locus YAL030W, strain snc1, stronger effect = lower value 0.989 | locus YAL040C, strain CLN3, stronger effect = lower value 1.11 | locus YBL061C, strain skt5, stronger effect = lower value 0.982 | locus YBR009C, strain hhf1, stronger effect = lower value 0.988 | locus YBR021W, strain FUR4, stronger effect = lower value 1 | locus YBR023C, strain chs3, stronger effect = lower value 1 | locus YBR171W, strain sec66, stronger effect = lower value 0.98 | locus YBR229C, strain ROT2, stronger effect = lower value 1.01 | locus YBR231C, strain swc5, stronger effect = lower value 0.979 | locus YBR279W, strain paf1, stronger effect = lower value 0.985 | locus YCL011C, strain gbp2, stronger effect = lower value 0.984 | locus YCL016C, strain dcc1, stronger effect = lower value 0.997 | locus YCL029C, strain bik1, stronger effect = lower value 1.04 | locus YCL061C, strain MRC1 (second series), stronger effect = lower value 1.01 | locus YCL069W, strain vba3, stronger effect = lower value 0.999 | locus YCR088W, strain abp1, stronger effect = lower value 0.997 | locus YDL005C, strain med2, stronger effect = lower value 0.982 | locus YDL035C, strain GPR1, stronger effect = lower value 1.01 | locus YDL040C, strain nat1, stronger effect = lower value 0.994 | locus YDL074C, strain BRE1, stronger effect = lower value 1.03 | locus YDL101C, strain DUN1, stronger effect = lower value 1.02 | locus YDL134C, strain PPH21, stronger effect = lower value 1.01 | locus YDL185W, strain tfp1, stronger effect = lower value 1.02 | locus YDL192W, strain arf1, stronger effect = lower value 1.02 | locus YDR001C, strain nth1, stronger effect = lower value 1 | locus YDR069C, strain doa4, stronger effect = lower value 0.969 | locus YDR101C, strain arx1, stronger effect = lower value 1.03 | locus YDR137W, strain rgp1, stronger effect = lower value 0.994 | locus YDR150W, strain NUM1, stronger effect = lower value 1.01 | locus YDR159W, strain sac3, stronger effect = lower value 0.901 | locus YDR162C, strain NBP2, stronger effect = lower value 1.01 | locus YDR195W, strain ref2 1 | locus YDR297W, strain sur2, stronger effect = lower value 0.99 | locus YDR318W, strain mcm21, stronger effect = lower value 1.02 | locus YDR334W, strain swr1, stronger effect = lower value 0.994 | locus YDR335W, strain msn5, stronger effect = lower value 1 | locus YDR363W, strain ESC2, stronger effect = lower value 0.968 | locus YDR388W, stronger effect = lower value 1.02 | locus YDR392W, strain spt3, stronger effect = lower value 0.92 | locus YDR502C, strain sam2, stronger effect = lower value 1.03 | locus YEL003W, strain gim4, stronger effect = lower value 0.993 | locus YEL037C, strain rad23, stronger effect = lower value 1 | locus YEL061C, strain CIN8 (second series), stronger effect = lower value 1.01 | locus YEL061C, strain CIN8, stronger effect = lower value 1.01 | locus YER002W, strain NOP16, stronger effect = lower value 0.997 | locus YER015W, strain faa2, stronger effect = lower value 0.995 | locus YER016W, strain bim1, stronger effect = lower value 0.992 | locus YER110C, stronger effect = lower value 1.04 | locus YER111C, strain swi4, stronger effect = lower value 0.991 | locus YER155C, strain BEM2 (second series), stronger effect = lower value 0.967 | locus YER155C, strain BEM2, stronger effect = lower value 1 | locus YER167W, strain BCK2, stronger effect = lower value 1.02 | locus YFR010W, strain ubp6, stronger effect = lower value 0.985 | locus YGL078C, strain dbp3, stronger effect = lower value 1.03 | locus YGL086W, strain mad1, stronger effect = lower value 1.01 | locus YGL167C, strain pmr1, stronger effect = lower value 0.999 | locus YGL173C, strain kem1, stronger effect = lower value 0.984 | locus YGL227W, strain vid30, stronger effect = lower value 0.986 | locus YGL240W, strain doc1, stronger effect = lower value 0.966 | locus YGL248W, strain PDE1, stronger effect = lower value 1.01 | locus YGL253W, strain hxk2, stronger effect = lower value 0.975 | locus YGR078C, strain PAC10, stronger effect = lower value 1.02 and 1.04 | locus YGR135W, strain pre9, stronger effect = lower value 1.02 | locus YGR229C, strain SMI1, stronger effect = lower value 1.01 | locus YGR252W, strain gcn5, stronger effect = lower value 1.01 | locus YHR013C, strain ard1, stronger effect = lower value 0.988 | locus YHR027C, strain rpn1, stronger effect = lower value 0.986 | locus YHR030C, strain SLT2, stronger effect = lower value 1.01 | locus YHR079C, strain IRE1 (second series), stronger effect = lower value 1.02 | locus YHR094C, strain hxt1, stronger effect = lower value 1.01 | locus YHR129C, strain ARP1, stronger effect = lower value 1.01 | locus YHR142W, strain chs7, stronger effect = lower value 1.01 | locus YHR200W, strain rpn10, stronger effect = lower value 1.02 | locus YIL066C, strain RNR3, stronger effect = lower value 1.01 | locus YIL073C, strain SPO22, stronger effect = lower value 1.1 | locus YIL125W, strain kgd1, stronger effect = lower value 1.02 | locus YIR030C, strain dcg1, stronger effect = lower value 1.04 | locus YJL092W, strain hpr5, stronger effect = lower value 0.997 | locus YJL095W, strain BCK1 (second series), stronger effect = lower value 1.02 | locus YJL095W, strain BCK1, stronger effect = lower value 1.02 | locus YJL115W, strain asf1, stronger effect = lower value 1 | locus YJL129C, strain trk1, stronger effect = lower value 0.95 | locus YJL134W, strain LCB3, stronger effect = lower value 1.01 | locus YJL154C, strain vps35, stronger effect = lower value 0.999 | locus YJL164C, strain tpk1, stronger effect = lower value 0.998 | locus YJL166W, strain qcr8, stronger effect = lower value 0.989 | locus YJL168C, strain set2, stronger effect = lower value 1.02 | locus YJL187C, strain SWE1 (second series), stronger effect = lower value 1.01 | locus YJR043C, strain POL32, stronger effect = lower value 1.01
